Here are results for 50 compounds from PubChem BioAssay AID651820 (National Center for Advancing Translational Sciences (NCATS), 2012).

In all, about 340,000 compounds went through this assay and about 12,000 (3.5%) were called active. Roughly 18% stayed inconclusive and do not appear here. The sample as a whole holds a higher share of actives than the screen did. Values without a mark were called inactive. Calls come from the whole dose curve; as a rule, active = well fitted inhibition curve with a large enough effect; inconclusive = small, poorly fitted or top-dose-only effect, or another doubt; inactive = no such curve, though single readings can be large or run the other way.
% is set by controls: 0 for no effect and ±100 for the full control effect.

This test can be described thus: qHTS Assay for Inhibitors of Hepatitis C Virus (HCV). To be noted: Huh7.5.1 HCVcc-Cre infection, luciferase reporter, 44 h; series mostly up to 41.8 µM; activity change, negative = inhibition: at the top concentration. The text has this: Hepatitis C virus (HCV) infects about 200 million people in the world. Many infected people progress to chronic liver disease including cirrhosis with a risk of developing liver cancer. To date, there is no effective vaccine for hepatitis C. Current therapy based on interferon is only effective in about half of the patients and is associated with significant adverse effects. The fraction of people with HCV who can complete a successful treatment is estimated to be no more than 10 percent. Recent development of direct-acting antivirals against HCV, such as protease and polymerase inhibitors, is promising but still requires combination with peginterferon and ribavirin for maximal efficacy. In addition, these agents are associated with high rate of resistance and many have significant side effects. Due to the lack of a culture system for infectious HCV, the search for new HCV drugs has been greatly hampered. […] High-throughput screening (HTS) with an infectious HCV system would cover the complete spectrum of potentially druggable targets in all stages of HCV lifecycle, and would have more biological relevance than other cell-based assays. Moreover, targeting several key processes in the viral life cycle may not only increase antiviral efficacy; more importantly, it may also reduce the capacity of the virus to develop resistance to the compound. The goal of this project is to identify novel HCV inhibitors as new therapies for hepatitis C, using a highly sensitive and specific assay platform which is based on a HCV infectious cell culture system established in the laboratory and adapted for high-throughput HCV drug screen. NIH Chemical Genomics Center [NCGC] NIH Molecular Libraries Probe Centers Network [MLPCN] MLPCN Grant: MH095511 Assay Submitter (PI): Jake Liang, NIDDK
The assay will start with plating 1,000 cells/well in 3 µL volume and culture for 4 h. Then 23 nL of compounds from the library collection will be added to each well, followed by adding 2.5 µL of HCVcc-Cre virus (~ 0.5 moi) and further cultured for 44 h before the luciferase assay. A volume of 4.5 µL luciferase substrates will be added to each well and the plates will be incubated at room temperature for 15 min. and then read for 15 sec. for the luciferase activity
In general terms: In qHTS, concentration-response curves come from the screen itself.
For the compound `Cc1ccc(C(=O)NNC(=O)CSc2nnc3ccccn23)cc1`, the “activity change, negative = inhibition” value was -0.421%.

As to `COc1ccc(OC)c(C2C3=C(N=c4s/c(=C\c5cccc(O)c5)c(=O)n42)c2ccccc2CC3)c1` (stereo not given), the Potency was 10 µM (active).

For the compound `O=C(/C=C/c1ccccc1[N+](=O)[O-])NCC1CCCO1` (stereo not given), the “activity change, negative = inhibition” value is 11.4%.

As for `O=C(Nc1ccncc1)c1ccc(Cl)c([N+](=O)[O-])c1`, the “activity change, negative = inhibition” value is -0.941%.

As for `O=C1/C(=C\c2ccsc2)NC(=S)N1c1ccccc1`, the Potency was 11.2 µM (active).

As to `CCN(CC(=O)Nc1cc(Cl)ccc1C)C(=O)CN1C(=O)NC2(CCCC2)C1=O`, the “activity change, negative = inhibition” value was 14%.

Take `Cc1csc(NC(=O)Nc2ccccc2[N+](=O)[O-])n1`: the “activity change, negative = inhibition” value is -16.5%.

As to `CC[C@@H]1Cc2cc(O)ccc2C2=C1c1ccc(O)cc1C[C@H]2CC`, the Potency was 3.16 µM (active).

Regarding `N#CC1(NC(=O)COC(=O)CSc2ccc(F)cc2)CCCCC1`, the “activity change, negative = inhibition” value is -8.69%.

On to `CCN1C(=O)/C(=C\N2CCN(c3cccc(Cl)c3)CC2)SC1=S`, for which the “activity change, negative = inhibition” value was -4.91%.

Turning to `Cc1noc(C)c1NC(=O)Nc1ccc2c(c1)C(=O)N([C@H](C)CO)C[C@H](C)[C@@H](CN(C)C(=O)Nc1ccccc1)O2`, the “activity change, negative = inhibition” value was 14.4%.

For the compound `CC[C@]12c3[nH]c4cc(CCC(=O)N(C)C)ccc4c3CCN1C(=O)[C@@H](CC(=O)NCCCN(C)C)C[C@@H]2C(=O)N1CCN(C(=O)c2ccco2)CC1`, the “activity change, negative = inhibition” value was 7.67%.

For `COc1cccc(CC(=O)Nc2ccc(-c3csc(C)n3)cc2)c1`, the “activity change, negative = inhibition” value is -22.6%.

Take `CC(=O)CC(CC(=O)NC1CCCCC1)c1ccccc1` (stereo not given): the “activity change, negative = inhibition” value was 4.7%.

Take `CCc1nnc(NC(=O)C2CCN(C(=O)c3ccccc3C)CC2)s1`: the “activity change, negative = inhibition” value was 14.9%.

In the case of `COc1ccccc1-n1nnnc1SCC(=O)NC(=O)Cc1ccccc1`, the “activity change, negative = inhibition” value is 3.1%.

In the case of `CC1CN(C(=O)c2ccc([N+](=O)[O-])s2)CC(C)O1` (stereo not given), the “activity change, negative = inhibition” value is 26.4%.

Regarding `Cc1cc(C(=O)OCC(=O)N2C(C)CCCC2C)c2ccccc2n1` (stereo not given), the “activity change, negative = inhibition” value was -14.7%.

With `CSCCC1NC(=O)N(CC(=O)Nc2cccc(S(=O)(=O)N3CCCCCC3)c2)C1=O` (stereo not given), the Potency was 11.2 µM (active).

`Cc1ccc(SCC(=O)c2cc(C)c(OC(=S)N(C)C)c(C)c2)cc1`: the Potency was 11.2 µM (active).

Turning to `CCC(C)c1ccc(NC(=O)COC(=O)C2CCCC2)cc1` (stereo not given), the “activity change, negative = inhibition” value is 24.4%.

As for `CC1=C(C(=O)OCc2ccccc2)C(c2ccc(C(F)(F)F)cc2)NC(=O)N1CCCCCC(=O)O` (stereo not given), the “activity change, negative = inhibition” value was 14%.

`CC(=O)Nc1ccc(C(=O)NNC(=O)CCCCC(=O)NNC(=O)c2ccc(NC(C)=O)cc2)cc1`: the “activity change, negative = inhibition” value is 10.3%.

With `CCc1nn(CCCN2CCN(c3cccc(Cl)c3)CC2)c(=O)n1CCOc1ccccc1`, the Potency is 10 µM (active).

As for `Cc1nccn1CC(=O)N/N=C/c1ccc(O)c(O)c1`, the “activity change, negative = inhibition” value is 11.8%.

As to `COc1ccccc1CNC(=O)c1ccc(CS(=O)(=O)c2ccccc2)o1`, the “activity change, negative = inhibition” value was 5.83%.

On to `O=C(c1ccncc1)N1CCN(S(=O)(=O)c2cc(C(F)(F)F)cc(C(F)(F)F)c2)CC1`, for which the “activity change, negative = inhibition” value was -2.48%.

Regarding `COc1ccc(CC(=O)Nc2nc(-c3ccc(F)c(F)c3)cs2)cc1OC`, the Potency was 4.47 µM (active).

`CN[C@H](C(=O)NC[C@H]1O[C@@H](n2cnc3c(N)ncnc32)[C@H](O)[C@@H]1O)[C@@H](C)OCc1ccccc1`: the “activity change, negative = inhibition” value is 49.9%.

Regarding `CCCCNC(=O)C(C)N(CCN(C)C)C(=O)CCCN1C(=O)NC(c2ccc(Cl)cc2)C(C(=O)OCc2ccccc2)=C1C` (stereo not given), the Potency is 11.2 µM (active).

Turning to `CCN(C(=O)CSc1nnnn1-c1ccc(OC)cc1)C1CCS(=O)(=O)C1` (stereo not given), the “activity change, negative = inhibition” value was 0.363%.

`Cc1cc(C)n2nc(C(=O)OCC(=O)N(CCC#N)c3ccc(F)cc3)nc2n1`: the “activity change, negative = inhibition” value is 24.9%.

Take `O=C(CSc1nc2ccc(Nc3nc(N4CCOCC4)nc(N4CCOCC4)n3)cc2s1)NCc1ccco1`: the Potency was 5.01 µM (active).

As to `Cc1ccc(N2CC(C(=O)Nc3ccc(S(=O)(=O)N4CCCC4)cc3)CC2=O)cc1C` (stereo not given), the “activity change, negative = inhibition” value was 0.4%.

Take `CCOc1cc(NC(=O)c2ccco2)c(OCC)cc1NC(=O)COc1ccccc1`: the “activity change, negative = inhibition” value is -15.5%.

In the case of `COc1ccc2oc(N)nc2c1`, the “activity change, negative = inhibition” value is 4.25%.

Turning to `O=c1oc2ccc(C#CC3(O)CCCCC3)cc2cc1-n1cc(-c2ccsc2)nn1`, the “activity change, negative = inhibition” value is 6.15%.

For `CC(=O)N1c2ccc(S(=O)(=O)N3CCC(C(=O)NC4CCCCC4C)CC3)cc2CC1C` (stereo not given), the “activity change, negative = inhibition” value is 0.0955%.

Take `COc1cccc(-c2nc3cc(C)ccc3o2)c1`: the “activity change, negative = inhibition” value was 15.5%.

`CCCCOc1ccc(CON(C(C)=O)C(C)=O)cc1Cl`: the “activity change, negative = inhibition” value is -1.6%.

For `Cc1nnc(NC(=O)/C=C/c2ccco2)s1`, the “activity change, negative = inhibition” value was 13%.

Take `COc1cc2cc(C(=O)N/N=C/c3cccc(OC)c3OC)[nH]c2cc1OC`: the “activity change, negative = inhibition” value was -14.6%.

Take `Cc1c[n+]([O-])ccc1[N+](=O)[O-]`: the “activity change, negative = inhibition” value is -10.3%.

Regarding `Cc1ccc(NC(=O)CC(=O)Nc2ccc(C)cc2)cc1`, the “activity change, negative = inhibition” value is 3.38%.

As to `O=C(Nc1ccccc1Cl)/C(Cl)=C(\Cl)S(=O)c1ccccc1` (stereo not given), the Potency is 11.2 µM (active).

Turning to `O=C(NCCN1CCOCC1)c1ccc2c(c1)N(Cc1ccc(Cl)cc1)CCS2`, the “activity change, negative = inhibition” value was 8.59%.

On to `O=C(c1ccc2nc(N3CCOCC3)sc2c1)N1CCN(c2ccc(Cl)cc2)CC1`, for which the “activity change, negative = inhibition” value was -24.6%.

Regarding `CC1CCCN(C(=O)Cn2c(=O)oc3cc(S(=O)(=O)N4CCCCC4C)ccc32)C1` (stereo not given), the “activity change, negative = inhibition” value is -7.12%.

On to `COc1cccc(NC(=O)CN(C)CC(=O)c2c(N)n(Cc3ccccc3)c(=O)n(C)c2=O)c1`, for which the “activity change, negative = inhibition” value is 6.73%.

Take `C=C(C)Cn1c(SCC(=O)NCc2ccco2)nc2sc3c(c2c1=O)CCC3`: the Potency was 8.91 µM (active).
